This experiment can be described thus: M. tuberculosis growth inhibition, HTS (AID 1259417).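 Also: bacteria grown with compound for 5 days at 37 °C.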 As to conditions: stronger effect = higher value, concentration not given here.
Setting [1] is: M. tuberculosis DsRed fluorescence growth inhibition.
The mark [2] stands for this setting: M. tuberculosis growth inhibition.

Screen size: about 1,100 compounds; about 760 (69%) were called active. No rule for the calls is given here. The set was probably picked from earlier hits. Some of the results follow.

Consider `Cc1ccc(NC(=S)c2ccccn2)cc1`, for which the inhibition is, setting by setting: under setting [1], 101% (active); under setting [2], 101%.
The corresponding values for `CCOC(=O)c1ccc2nc(C)cc(Nc3ccc(N4CCCCC4)cc3)c2c1` are 100% (active) and 100%.
In the case of `CC(=O)Nc1nc2ccccc2n1Cc1ccccc1`, the inhibition under setting [1] was 81.5% (active) and the inhibition under setting [2] worked out at 85.5%.
The corresponding values for `COc1ccc(CNC(=O)c2c(N)nc3sc4c(c3c2C(F)(F)F)CCC4)cc1` are 4.42% (inactive) and -3.32%.
With `CCOC(=O)C1=C(c2ccc(C)cc2)C(=O)c2ccccc2C1=O`, the inhibition runs as follows: under setting [1], 14.4% (inactive); under setting [2], 16.3%.
For `CCOC(=O)COc1ccc2cc(-c3nc4ccccc4s3)c(=O)oc2c1`, in that order: 88.6% (active) and 86.2%.
Consider `CCOc1ccc(C(=O)Nc2ccc(N3CCN(C(=O)c4cccs4)CC3)c(Cl)c2)cc1Br`, for which the inhibition by setting is: under setting [1], 14.9% (inactive); under setting [2], -6.08%.
For `CCOC(=O)C=CC(=O)Nc1nc(-c2ccccc2)cs1`, in that order: 41.3% (active) and 56%.
For `COC(=O)CSc1nnc(-c2ccc(OC)cc2OC)o1`, in that order: 85.8% (active) and 94.2%.
Take `Clc1ccc(OCCCNCc2ccccc2)c2ccccc12`: the inhibition was -2.3% (inactive) under setting [1] and -30% under setting [2].
The corresponding values for `O=C(OCC#CCSc1nnc(-c2ccccc2)o1)c1ccco1` are 44% (active) and 10.3%.
For `COc1cc(NC(=O)c2cc3ccccc3o2)ccc1NC(=O)c1ccccc1Cl`, in that order: 2.65% (inactive) and -0.577%.
Turning to `CC(=O)c1cccc(Nc2nc(-c3ccccn3)cs2)c1`, the inhibition runs as follows: under setting [1], 70.5% (active); under setting [2], 74.6%.
Regarding `Cc1cccc(C(=O)Nc2sc3c(c2C(=O)N2CCCC2)CCC3)c1`, the inhibition by setting is: under setting [1], -0.854% (inactive); under setting [2], -7.24%.
The corresponding values for `CCCn1nnc(NC(=O)COc2ccc(C3CCCCC3)cc2)n1` are 26.3% (active) and 72.9%.
As for `CCc1cc(C(=O)OC)c(NC(=S)NCc2ccc(Cl)c(Cl)c2)s1`, the inhibition under setting [1] was 96.8% (active) and the inhibition under setting [2] was determined as 88.4%.
In the case of `CC12CC3CC(C)(C1)CC(CNCc1ccccc1O)(C3)C2`, the inhibition reads like this: under setting [1], 98.9% (active); under setting [2], 99.3%.
Turning to `CC12CC3CC(C)(C1)CC(C(=O)Nc1nc4ccccc4s1)(C3)C2`, the inhibition is, setting by setting: under setting [1], 98.3% (active); under setting [2], 97.6%.
With `Cc1c(Cl)cccc1NC(=O)c1ccc(OC(C)C(=O)OC2CCCCC2)cc1` (stereo not given), the inhibition is 38.3% (active) under setting [1] and 74.3% under setting [2].
For `CCC(C(=O)Nc1ccc(CC(=O)OC)cc1)c1ccccc1` (stereo not given), in that order: 70.5% (active) and 93.3%.
For `COc1ccc(NC(=O)CC23CC4CC(CC(C4)C2)C3)cc1[N+](=O)[O-]`, the inhibition reads like this: under setting [1], 71% (active); under setting [2], 49.1%.
As for `CCOC(=O)COc1ccc2c(C)c(-c3ccc(OC)c(OC)c3)c(=O)oc2c1`, the inhibition reads like this: under setting [1], 10.3% (active); under setting [2], 36.5%.
For `O=C(Nc1nnc(-c2cc(Cl)ccc2Cl)o1)c1cccs1`, in that order: 83.8% (active) and 82.4%.
For `COC(=O)CSc1nc(N2CCCCC2)c2c(c1C#N)CCCC2`, in that order: 26.1% (active) and 78.9%.
For `CCC1CCCCN1C(=S)NC(=O)c1ccc(F)cc1` (stereo not given), in that order: 7.93% (inactive) and 0.813%.
With `CC(=O)c1cccc(Nc2cc(C)nc3c2ccc2ccccc23)c1`, the inhibition runs as follows: under setting [1], 10.9% (inactive); under setting [2], -33.8%.
The corresponding values for `C=CCc1cc(C)ccc1OCCCn1ccnc1` are 92.4% (active) and 97.1%.
For `CCCOc1ccc(Nc2cc(C)nc3ccc(Cl)cc23)cc1`, in that order: 101% (active) and 101%.
As to `c1ccc(-c2nc(NCC3CCCO3)c3ccccc3n2)nc1` (stereo not given), the inhibition is 95.4% (active) under setting [1] and 94.9% under setting [2].
Turning to `COc1ccc(OCC(=O)Nc2ccc(I)cc2C)cc1`, the inhibition was 22% (active) under setting [1] and 56.8% under setting [2].
For the compound `Cc1cc(C)cc(COc2ccc3c(C)c(CCC(=O)O)c(=O)oc3c2C)c1`, the inhibition reads like this: under setting [1], 13.5% (inactive); under setting [2], -13.6%.
For `Cc1cccc(OCc2nnc(SCC(=O)NCCc3ccccc3)o2)c1`, in that order: 92.7% (active) and 74.5%.
On to `CCCCOC(=O)CSc1nc(N)c(C#N)c(-c2ccc(OC)cc2)c1C#N`, for which the inhibition reads like this: under setting [1], 4.48% (active); under setting [2], 30.9%.
The corresponding values for `Cn1c(NC(=O)c2ccccc2)nc2ccccc21` are 98.3% (active) and 99.7%.
The corresponding values for `Cc1ccc(C)c(OCC(=O)Nc2ccc(C(=O)OC(C)C)cc2)c1C` are 8.22% (inactive) and -22.5%.
For `N#CCCN(Cc1ccccc1)C(=S)NC(=O)c1ccccc1`, the inhibition runs as follows: under setting [1], -2.05% (inactive); under setting [2], 0.14%.
For `c1ccc(C2=Nc3ccccc3OC2)cc1`, in that order: 97.6% (active) and 97.5%.
The corresponding values for `Cc1cccc(C(=O)N2N=C(c3ccc(Br)cc3)CC2(O)C(F)(F)F)c1` (stereo not given) are 12.2% (active) and 41%.
On to `CCOc1cccc(C(=O)Nc2sc3c(c2C(N)=O)CCC3)c1`, for which the inhibition by setting is: under setting [1], -0.558% (inactive); under setting [2], -34.5%.
The corresponding values for `CCOc1ccc(-c2nnc(SCC(=O)Nc3cc(C)on3)o2)cc1` are -1.63% (active) and 32.7%.
The corresponding values for `CCC(OC(C)=O)c1ccc(OC(C)=O)c(OC)c1` (stereo not given) are 99.1% (active) and 90.6%.
The corresponding values for `CC(C)(C)c1ccc(C(=O)Nc2nccs2)cc1Br` are 17.6% (inactive) and -5.32%.
With `CCOC(=O)c1c(NC(=O)c2cccc(OC)c2)sc(C)c1-c1ccccc1`, the inhibition was 0.932% (inactive) under setting [1] and -15.9% under setting [2].
For `CCOC(=O)c1sc(NC(=O)c2c(F)c(F)c(F)c(F)c2F)c(C(=O)OCC)c1C`, in that order: 93.8% (active) and 88.9%.
For `CC(C)OC(=O)CSc1nnc(-c2ccc(Cl)cc2Cl)o1`, in that order: 73% (active) and 86.2%.
For `CCCCC(=O)Nc1nnc(-c2ccc(Cl)s2)o1`, in that order: 0.12% (inactive) and 19.7%.
Regarding `Cc1cccc(OCc2nnc(SCC(=O)OC3CCCCC3)o2)c1`, the inhibition under setting [1] is 82.9% (active) and the inhibition under setting [2] was 94.9%.
For `CCOC(=O)CNC(=O)CSc1nc(-c2ccccc2)ns1`, in that order: 85.8% (active) and 65.5%.
The corresponding values for `O=C(Nc1nnc(-c2ccc(Br)cc2)o1)c1ccc(Cl)s1` are 32.9% (active) and 79.2%.
For `Cc1nc2c(-c3ccc(Cl)cc3)cnn2c(N)c1-c1ccccc1`, in that order: 13.8% (inactive) and -1.8%.
In the case of `OC(COc1ccccc1Cl)CN1CCN(C(c2ccccc2)c2ccccc2)CC1` (stereo not given), the inhibition reads like this: under setting [1], -4.97% (inactive); under setting [2], -9.36%.
For `O=C(NCCc1c[nH]c2ccccc12)c1cc2ccccc2oc1=O`, in that order: 99.2% (active) and 96%.
With `CCOC(=O)COc1cc(OCC(=O)OCC)c2c(=O)cc(-c3ccccc3)oc2c1`, the inhibition under setting [1] is 63.7% (active) and the inhibition under setting [2] is 71.2%.
The corresponding values for `O=C(NCc1ccco1)c1cc([N+](=O)[O-])cc([N+](=O)[O-])c1` are 97.8% (active) and 93.5%.
`CCN(CC)c1ccc(NC(=O)c2ccc([N+](=O)[O-])o2)c(C)c1`: the inhibition by setting is: under setting [1], 98.8% (active); under setting [2], 99.7%.
On to `O=C(Nc1nnc(-c2cccs2)o1)c1cccc(C(F)(F)F)c1`, for which the inhibition under setting [1] was 1.3% (inactive) and the inhibition under setting [2] is 6.76%.
Regarding `Cc1cccc(C(=O)Nc2nnc(C3=COCCO3)o2)c1`, the inhibition reads like this: under setting [1], 8.04% (inactive); under setting [2], 3.45%.
The corresponding values for `Cc1cccc2sc(NNC(=O)c3cc4ccccc4oc3=O)nc12` are 47.1% (active) and 89%.
Turning to `O=C(Nc1nnc(-c2ccc3c(c2)CCCC3)o1)c1ccccc1F`, the inhibition under setting [1] is 49% (active) and the inhibition under setting [2] amounted to 79.6%.
The corresponding values for `COC(=O)COc1ccc(NC(=O)COc2ccc(C)cc2C)cc1` are 99.4% (active) and 99.7%.

One may read the inhibition as the drop in the measured response relative to a control, in per cent.
